Some test systems named below: DU-145 prostate; K-562 leukemia; MALME-3M melanoma; MDA-MB-231 breast; RXF 393 renal; SF-268 CNS; SF-295 CNS; SF-539 CNS; UACC-257 melanoma; M14 melanoma; HCT-15 colon; HT29 colon; SNB-75 CNS; SNB-19 CNS; U251 CNS; PC-3 prostate; SK-MEL-5 melanoma; UACC-62 melanoma; LOX IMVI melanoma; SK-MEL-28 melanoma.
Holding throughout (assay): NCI-60 one-dose screen, 48 h (100 = growth as untreated, 0 = no growth, -100 = all killed)
Details in all cases: 10 µM unless noted

About 83,000 compounds went through this panel and 20% of them were active in at least one assay; those are over-represented in the sample as a whole.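 Cells were grown in 96-well plates and exposed to the test compound at a single concentration for 48 hours; results are reported as percent growth, with values below 10 considered active.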 A number with no mark means an inactive call. Active and inactive are the calls of the source.

Take `Clc1cccc(Nc2ncnc3ccc(-c4cnc5[nH]ccc5c4)cc23)c1`: the growth in the assay with DU-145 prostate was 54%; in the assay with K-562 leukemia, 62.1%; with MALME-3M melanoma it was 82.9%; in the assay on MDA-MB-231 breast, 75%; with RXF 393 renal, 73.7%; in the assay on SF-268 CNS, 66.2%. Besides, the growth in the assay with SF-295 CNS was 86.8%; in the assay on SF-539 CNS it was 84%; in the assay with UACC-257 melanoma, 75%; in the assay with M14 melanoma it was 88.7%; in the assay on HCT-15 colon it was 69.4%; with HT29 colon, 54.1%. The growth with SNB-75 CNS is 84.7%; in the assay on SNB-19 CNS it was 82.3%; with U251 CNS, 72.9%; in the assay with PC-3 prostate, 70.5%; in the assay with SK-MEL-5 melanoma, 75.4%; in the assay with UACC-62 melanoma, 90.2%. The growth in the assay on LOX IMVI melanoma was 86.2%; in the assay on SK-MEL-28 melanoma, 96%.

Turning to `Cn1cc(C(=O)c2nc(-c3c[nH]c4ccccc34)no2)c2cc(F)ccc21`, the growth in the assay on DU-145 prostate was 72.5%; with K-562 leukemia, 16.7%; in the assay on MALME-3M melanoma it was 37.3%; in the assay with MDA-MB-231 breast it was 57.1%; with RXF 393 renal, 89.9%; with SF-268 CNS, 54.9%. In addition, the growth is 20.7% with SF-295 CNS; 30% in the assay on SF-539 CNS; 51.2% in the assay with UACC-257 melanoma; 33% in the assay with M14 melanoma; 33.2% in the assay on HCT-15 colon; 8.8% (active) in the assay on HT29 colon. Moreover, the growth was 27.4% in the assay on SNB-75 CNS; 38.8% in the assay on SNB-19 CNS; 28.5% in the assay on U251 CNS; 41.9% in the assay with PC-3 prostate; 25.3% in the assay on SK-MEL-5 melanoma; 31.7% in the assay on UACC-62 melanoma. Further, the growth with LOX IMVI melanoma was 39.5%; in the assay on SK-MEL-28 melanoma, 64.6%.

As for `O=C(O)c1cn(C2CC2)c2cc(N3CCN(C(=O)N(c4ccccc4)c4nc(-c5ccccc5)cs4)CC3)c(F)cc2c1=O`, the growth was 15.4% in the assay with DU-145 prostate; 9.77% (active) in the assay on K-562 leukemia; 2.79% (active) with MALME-3M melanoma; -48% (active) with MDA-MB-231 breast; 8.65% (active) with RXF 393 renal; 19% in the assay on SF-268 CNS. Also, the growth in the assay with SF-295 CNS is -0.773% (active); with SF-539 CNS, -7.39% (active); in the assay on UACC-257 melanoma, 1.71% (active); in the assay with M14 melanoma, 17.7%; in the assay with HCT-15 colon, 6.28% (active); with HT29 colon, 4.23% (active). The growth in the assay with SNB-75 CNS is -9.1% (active); with SNB-19 CNS, 15.7%; in the assay on U251 CNS it was 12.6%; with PC-3 prostate, 8.6% (active); with SK-MEL-5 melanoma it was -61.3% (active); in the assay with UACC-62 melanoma it was -4% (active). For the same compound, the growth was -23.6% (active) in the assay on LOX IMVI melanoma and 36.1% with SK-MEL-28 melanoma.

As to `Cn1cc(-c2csc(-c3c[nH]c4ccccc34)n2)c2cnccc21`, the growth in the assay with DU-145 prostate is 20.9%; in the assay with K-562 leukemia, -28.1% (active); with MALME-3M melanoma, -79% (active); in the assay with MDA-MB-231 breast, -37.4% (active); in the assay with RXF 393 renal, -84% (active); in the assay on SF-268 CNS, 54.6%. The growth with SF-295 CNS was -69.7% (active); in the assay on SF-539 CNS, -88.4% (active); in the assay on UACC-257 melanoma, 90.9%; in the assay with M14 melanoma, -80.2% (active); in the assay with HCT-15 colon it was -59.7% (active); in the assay on HT29 colon, -1.85% (active). Besides, the growth with SNB-75 CNS was 80.6%; in the assay with SNB-19 CNS it was 48.8%; in the assay with U251 CNS it was -25.2% (active); in the assay with PC-3 prostate, 48.4%; in the assay on SK-MEL-5 melanoma, 51.9%; in the assay on UACC-62 melanoma, -52.7% (active). The figures for the growth with LOX IMVI melanoma and in the assay with SK-MEL-28 melanoma were -84.9% (active) and -51.5% (active), respectively.

For `COC(=O)c1nc(-c2ccc(C)cc2)oc1S(=O)(=O)c1cccc(OC)c1`, the growth was 104% in the assay with DU-145 prostate; 11.6% in the assay on K-562 leukemia; -12.3% (active) in the assay on MALME-3M melanoma; 94.1% with MDA-MB-231 breast; 77% with RXF 393 renal; 92.8% in the assay on SF-268 CNS. Also, the growth in the assay with SF-295 CNS is 104%; in the assay on SF-539 CNS, 101%; with UACC-257 melanoma it was 97.5%; in the assay with M14 melanoma, 90.4%; in the assay on HCT-15 colon, 62%; in the assay with HT29 colon, 97.1%. The growth was 83.3% with SNB-75 CNS; 101% in the assay with SNB-19 CNS; 96.5% with U251 CNS; 103% with PC-3 prostate; 97.8% in the assay with SK-MEL-5 melanoma; 92.5% with UACC-62 melanoma. Moreover, the growth with LOX IMVI melanoma is 57.1%; in the assay on SK-MEL-28 melanoma it was 99.2%.

With `O=C(CN1C(=O)S/C(=C\C(Cl)=C\c2ccccc2)C1=O)NCCc1ccc(O)cc1`, the growth with DU-145 prostate was 18.2%; in the assay with K-562 leukemia it was 10.1%; in the assay with MALME-3M melanoma, 52.1%; in the assay with MDA-MB-231 breast, 30.4%; with RXF 393 renal, -22.7% (active); in the assay with SF-268 CNS it was 60.7%. Further, the growth was 44% with SF-295 CNS; 15.6% in the assay with SF-539 CNS; 60.9% in the assay with UACC-257 melanoma; -26.7% (active) in the assay with M14 melanoma; 0.727% (active) in the assay with HCT-15 colon; 16.6% in the assay on HT29 colon. Also, the growth in the assay with SNB-75 CNS was 22%; in the assay on SNB-19 CNS it was 34.3%; in the assay on U251 CNS it was 19.3%; with PC-3 prostate, 24.7%; in the assay with SK-MEL-5 melanoma it was 46%; with UACC-62 melanoma, 8.67% (active). In addition, the growth in the assay on LOX IMVI melanoma is -51.5% (active); in the assay with SK-MEL-28 melanoma, 20.7%.

With `CCOC(=O)c1cc(C)n(-c2ccc(C(=O)O)cc2)c1C`, the growth is 7.16% (active) in the assay with DU-145 prostate; 116% in the assay with K-562 leukemia; 130% with MALME-3M melanoma; 80% with MDA-MB-231 breast; 80.8% in the assay with RXF 393 renal; 92.3% with SF-268 CNS. Besides, the growth was 90.7% in the assay on SF-295 CNS; 105% in the assay on SF-539 CNS; 96.5% in the assay on UACC-257 melanoma; 89.7% with M14 melanoma; 24.8% in the assay on HCT-15 colon; 37.8% in the assay with HT29 colon. The growth was 130% with SNB-75 CNS; 94.5% in the assay with SNB-19 CNS; 96.3% in the assay on U251 CNS; 83.3% in the assay on PC-3 prostate; 92% in the assay with SK-MEL-5 melanoma; 86.7% in the assay on UACC-62 melanoma. Moreover, the growth was 80.2% in the assay with LOX IMVI melanoma and 127% in the assay with SK-MEL-28 melanoma.

With `C=C1C(=O)O[C@H]2[C@H]1CC/C(COC(=O)NCc1ccc(Cn3c(=O)sn(CCCCC)c3=O)cc1)=C\CC[C@@]1(C)O[C@@H]21`, the growth is 9.23% (active) with DU-145 prostate; 1.16% (active) with K-562 leukemia; -14.5% (active) with MALME-3M melanoma; 31.1% with MDA-MB-231 breast; 11.6% in the assay on RXF 393 renal; 78.6% in the assay with SF-268 CNS. In addition, the growth in the assay with SF-295 CNS was 102%; in the assay with SF-539 CNS it was 46.5%; in the assay with UACC-257 melanoma, 47.1%; in the assay with M14 melanoma, 2.8% (active); in the assay with HCT-15 colon it was 16.8%; in the assay with HT29 colon, -33.4% (active). For the same compound, the growth in the assay on SNB-75 CNS is 74.4%; in the assay on SNB-19 CNS, 85.9%; with U251 CNS it was 52%; with PC-3 prostate, 46.4%; with SK-MEL-5 melanoma, 91.6%; in the assay on UACC-62 melanoma it was 46.5%. Besides, the growth in the assay with LOX IMVI melanoma was -11.6% (active); in the assay on SK-MEL-28 melanoma it was 47%.

For the origin of these results see PubChem BioAssay (NCI).
